Compound activity (PubChem BioAssay)
The list is not random: actives were taken first. Their share in the collection is about 8.7%.
Pf growth 48h: inhibits P. falciparum growth in the first generation, 48 h | P. falciparum luciferase growth in erythrocytes, 48 h | Potency, µM (highest dose often 28.7 µM), inactives show at the top dose activity change, negative = inhibition, most hits filed as inhibitors | 5.9% of 310,000 active
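Read-out is firefly luciferase luminescence from an integrated reporter in P. falciparum, so falling signal marks reduced parasite growth. Infected erythrocytes were at 2% hematocrit and 0.1% parasitemia (final) in Albumax-supplemented RPMI 1640.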
AMA1 RON2 block: AMA1-RON2 (P. falciparum) interaction inhibition; AlphaScreen AMA1-biotinylated RON2 peptide binding; Potency, µM (series often up to 58.2 µM), for the others: at the top dose activity change, negative = inhibition, usual class: inhibitors; 0.2% of 360,000 active;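 further: 0% = vehicle wells and -100% = peptide control; nearly all actives have a fitted effect of over 45% in size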
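AMA1 (3D7) with his tag at 25 nM final met compounds first, then biotinylated RON2 peptide at 25 nM; detection used donor plus acceptor beads, 10 µg/mL apiece, read by AlphaScreen after 30 min at room temperature.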
VACV Venus inh: inhibitors of vaccinia virus (Venus reporter); 0.46% of 330,000 active; Vaccinia virus Venus reporter expression, fluorescence; Potency, µM (doses to about 36.5 µM), for the others: at the highest dose activity change, negative = inhibition, hits mostly inhibitors; calls by dose curve; tested in A549 cells; further: nearly all actives have a fitted effect of over 30% in size
Pf growth 96h: inhibits malaria parasite growth, 96 h. P. falciparum luciferase reporter growth, 96 h. Potency, µM (doses to about 28.7 µM), inactives show top-dose activity change, negative = inhibition, actives largely listed as inhibitors. 6.9% of 320,000 active. AID 504834
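96 h incubation, 37 C, 5% CO2, of luciferase-reporter P. falciparum-infected RBCs (2% hematocrit, 0.05% parasitemia final) with test compounds; endpoint luminescence.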
VACV mCherry inh: inhibitors of vaccinia virus infection (mCherry reporter signal). Vaccinia virus mCherry reporter infection, fluorescence. Potency, µM (top dose mostly 36.5 µM), without a hit: at the top dose activity change, negative = inhibition, most hits filed as inhibitors. 0.63% of 310,000 active. AID 720579; calls by dose curve; tested in A549 cells; further: nearly all actives have a fitted effect of over 35% in size
Starred values were filed as active, the others as inactive; i = inactive; ? = inconclusive; · = no result given; [ ] = another dose, or the depositor's remark. Unless noted, the call rests on the fitted dose curve; in most records, active means well fitted curve in the direction sought with a large enough effect; inconclusive means small, poorly fitted or top-dose-only effect, or another doubt; inactive means no such curve, though single readings can be large; an effect the other way counts as inactive or inconclusive. Unless noted, on the % scale 0 is the no-effect control and ±100 the full control effect; potency means the concentration at half of the fitted maximal effect.

SMILES | Pf growth 48h | AMA1 RON2 block | VACV Venus inh | Pf growth 96h | VACV mCherry inh
Cc1ccc(NC(=O)c2ccc(NC(=O)N3CCSc4ncccc43)cc2)c(Cl)c1 | · | · | -13% | · | -12%
COC(=O)C1=C(c2ccc(F)cc2OCc2ccccc2)C[C@@H]2CC[C@H]1N2C(=O)NC1CC1 | ? | 15% | -22% | ? | -4%
CCc1ccc(N(CC)C(=O)Cn2cnc3sc(C)c(S(=O)(=O)N4CCN(c5ncccn5)CC4)c3c2=O)cc1 | · | · | -4% | · | 4%
CN(C)c1ccc(/C=C/c2cc(/C=C/c3ccc(N(C)C)cc3)c3ccccc3n2)cc1 | · | · | 61% | · | -13%
Cc1onc(-c2c(F)cccc2Cl)c1C(=O)OCC(=O)NC(N)=O | 11% | 9% | -14% | 30% | -21%
CCOc1ccccc1OCC(=O)Nc1cc(S(=O)(=O)N2CCCCC2)ccc1N1CCN(CC)CC1 | 10µM* | -1% | -17% | 3.3µM* | -14%
CCCCNC(=O)Nc1cc(C)on1 | · | -6% | · | 46% | ·
COc1ccc(CC(C)NCCC(c2ccccc2)c2ccccc2)cc1 (stereo not given) | ? | -2% | · | 10µM* | ·
CCOC(=O)[C@@H]1[C@H]2COc3ccc(Br)cc3[C@@H]2N2C(=O)N(c3ccc(F)cc3)C(=O)[C@]12C | ? | 9% | -22% | ? | i
COc1ccc(C)cc1S(=O)(=O)N1CCCCCC1 | 2.1µM* | -1% | 2% | -11% | -6%
COc1ccc(-n2c(/C=C/c3ccc4c(c3)OCO4)nc3ccccc3c2=O)cc1 | ? | -9% | -17% | 9.3µM* | i
COc1ccc(/C=C/C(=O)NNc2cc(=O)n(C)c(=O)n2C)cc1OC | -8% | 28% | · | -15% | ·
OC(COCc1ccc(Cl)cc1)CN1CCc2ccccc2C1 (stereo not given) | 6% | -5% | -10% | ? | i
COc1ccc(-[n+]2c(-c3ccccc3)cc(-c3ccccc3)cc2-c2ccccc2)cc1 | 0.83µM* | 5% | ? | 0.29µM* | ?
CCCCCCCCCCCCCCCC[n+]1ccc(C(N)=O)cc1 | ? | 17% | -15% | 11% | i
CCCOc1ccc(CC2C(=O)Nc3ccc(Br)cc32)cc1 (stereo not given) | · | · | -4% | · | -4%
COc1ccc(C(=O)NCCNC(C)=O)cc1S(=O)(=O)NCc1ccc(Cl)cc1 | -5% | 6% | · | 0% | ·
CCN(CC)S(=O)(=O)c1ccc(-c2nnc(SCC(=O)N3c4ccccc4CC3C)o2)cc1 (stereo not given) | 8% | 4% | ? | 10% | 0.63µM*
COc1ccc(S(=O)(=O)N(CCCN2CCCC2=O)Cc2cc3c(C)cc(C)cc3[nH]c2=O)cc1 | 9.3µM* | -13% | -17% | -18% | i
CCOC(=O)N1CCC(N2CC34C=CC(O3)C(C(=O)Nc3ccc(F)cc3)C4C2=O)CC1 (stereo not given) | · | 17% | -9% | 15µM* | -7%
OCC1CCCN(c2nc3cc4c(cc3cc2CNCc2cccc(C(F)(F)F)c2)OCO4)C1 (stereo not given) | · | · | -11% | · | -12%
O=C(O)c1cccc([N+](=O)[O-])c1C(=O)Nc1cccc2ccccc12 | -7% | -8% | -7% | 53% | -20%
COCCNC(=O)CCn1c(=O)c2cc(OC)c(OC)cc2n(CC(=O)Nc2ccc(F)c(Cl)c2)c1=O | · | · | -9% | · | -2%
O=C(N/N=C/c1cc(Br)ccc1O)Nc1ccccc1 | ? | 44% | ? | 8.3µM* | -19%
Cc1ccc(C(=O)C(C)N(C(=O)c2ccc(Cl)cc2Cl)N2C(=O)CCCC2=O)cc1 (stereo not given) | 2% | 7% | 2% | 12µM* | -3%
SMILES | Pf growth 48h | AMA1 RON2 block | VACV Venus inh | Pf growth 96h | VACV mCherry inh
Cc1ccc(OCc2nc(-c3cccnc3)no2)cc1C | 19% | 10% | -8% | 0.41µM* | -17%
CCOCc1c(C(=O)Nc2ccccc2N2CCN(C)CC2)oc2ccccc12 | ? | -30% | -24% | 13µM* | -15%
CCCCCn1c(=N)n(CC(O)COc2cccc(C)c2)c2ccccc21 (stereo not given) | · | · | 10µM* | · | 10µM*
Cc1c(O)c2c3c(cccc3c1O)C(=O)N(c1ccccc1)C2=O | ? | 1% | 12% | 10µM* | -27%
OC1(c2ccc(OC(F)F)cc2)CSC(=Nc2cccnc2)N1Cc1ccco1 (stereo not given) | ? | -12% | -11% | ? | i
Cn1cnc([N+](=O)[O-])c1Oc1ccc2ccccc2c1 | -4% | -26% | 7.9µM* | -26% | 6.3µM*
COc1ccc2c(c1)[nH]c1c(=O)n(/N=C/c3ccc(OC)c(CN4CCCC4)c3)cnc12 | 4.1µM* | -13% | ? | ? | -27%
O=C(NCC1CCCCC1)c1ccc(F)c(S(=O)(=O)N2CCOCC2)c1 | ? | 3% | · | 7.4µM* | ·
Brc1cccc[n+]1CCCC[n+]1ccccc1Br | · | · | -11% | · | i
COc1ccccc1N1CCN(Cc2nc(-c3ccc(F)cc3)oc2C)CC1 | ? | -13% | -22% | ? | -15%
NC(N)=N/N=C/c1ccc(OCc2ccc(Cl)cc2)cc1 | 0.33µM* | -1% | ? | 2.3µM* | -29%
O=C(C[n+]1ccccc1)N/N=C/c1ccc(Cl)cc1 | ? | -11% | · | 7.4µM* | ·
COc1ccc(N2CCN(C(=O)c3ccc4c(c3)N(Cc3ccc(F)cc3)C(=O)c3ccccc3S4=O)CC2)cc1 (stereo not given) | · | · | -17% | · | -28%
CCCCN1C2=NCCCN2c2ccccc21 | ? | 0% | -19% | 10µM* | -12%
CCCCCCCCCOC(=O)CNc1nc(C#N)nc(NCC(=O)OCCCCCCCCC)n1 | · | · | -9% | · | -12%
COc1ccc(-c2cnnc(N/N=C/c3ccc(O)c(OC)c3)n2)cc1 | -11% | -11%[2.32 µM] | ? | 5.2µM* | -28%
C=Cc1ccc(CN2C(=O)c3ccccc3Sc3ccc(C(=O)OCc4ccco4)cc32)cc1 | · | · | -3% | · | -11%
C=C1C=C(C(F)F)n2ncc(C(=O)N3CCc4ccccc4C3)c2N1 | · | · | -16% | · | 4%
O=C(NCc1ccc2c(c1)OCO2)C12CN(Cc3ccccc3)CC1C(c1cccc([N+](=O)[O-])c1)=NO2 (stereo not given) | 9.3µM* | 0% | -22% | ? | ?
O=c1c2ccccc2nc(/C=C/c2ccc3c(c2)OCO3)n1-c1cccc(O)c1 | ? | -7% | -15% | ? | -21%
CCc1nc2ccc(Br)cc2c(=O)n1-c1ccccc1C(F)(F)F | · | -16% | -5% | · | -18%
CCn1c(O)c(/C(C)=N/N2CCCCC2c2cccnc2)c(=O)[nH]c1=S (stereo not given) | ? | -17% | -8% | 13µM* | i
O=C1C2CCCCC2C(=O)N1c1ccc(NC2CCN(Cc3ccccc3)CC2)c([N+](=O)[O-])c1 (stereo not given) | ? | -1% | · | -8% | ·
COc1ccccc1NC(=O)c1cc(S(=O)(=O)NCc2ccccc2)ccc1F | ? | 3% | -22% | 5.2µM* | -7%
